# Data: PubChem BioAssay AID651791 (National Center for Advancing Translational Sciences (NCATS), 2012)
# Records with an inconclusive call do not appear. Calls come from the whole dose curve; as a rule, active = well fitted inhibition curve with a large enough effect; inconclusive = small, poorly fitted or top-dose-only effect; inactive = no such curve, though single readings can be large or run the other way.
# Test: InCell qHTS Assay for Inhibitors of the mTORC1 Signaling Pathway in MEF (Tsc2-/-, p53-/-) Cells: Hit Validation;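 note: phospho-S6 Ser235/236 signal normalized to propidium iodide cell count per well; nearly all actives have a fitted effect of over 75% in size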
# Conditions: phospho-rpS6 immunofluorescence, 24 h; activity change, negative = inhibition: at 38.3 µM (top of the series)
row,Compound,"activity change, negative = inhibition [%]"
1,O=C(NCCN1CCN(c2cccc(Cl)c2)CC1)Nc1ccccc1C(F)(F)F,-100
2,Cc1nc2ccc(S(=O)(=O)CCC(=O)Nc3ccc(Cl)cc3)cc2s1,-100
3,CC(C)(C)C(=O)Nc1ccc(-c2nc3ccc(NC(=O)C(C)(C)C)cc3[nH]2)cc1,-27
4,CCOC(=O)C1CCN(c2cc3c(cc2NC(=O)c2ccccc2Cl)n(C)c(=O)n3C)CC1,-12.8
5,Cc1ccc(NC(=O)CSc2ccc(-c3ccccn3)nn2)cc1F,-100
6,CCCS(=O)(=O)c1c(S(=O)(=O)CCC)c2cc(C(C)(C)C)ccn2c1C(=O)c1ccc(OC)c(OC)c1,-100
7,CN(Cc1ccccc1)C(=O)CSc1c2c(nc3ccc(Cl)cc13)CCCC2,-100
8,Cc1ccc(C(=O)CC2(O)C(=O)N(Cc3ccccc3F)c3ccccc32)cc1 (stereo unspecified),-100
9,O=C(Cn1c(=O)c2cccn2c2ccccc21)NCc1ccccc1F,-100
10,CCN1CCN(C(=O)Cn2ncc3c4ccccc4n(Cc4c(C)cc(C)cc4C)c3c2=O)CC1,-100
11,CC(=O)Nc1ccc2nc(-c3cc(C)ccc3C)[nH]c2c1,-100
12,CCN1C(=O)c2ccccc2Sc2ccc(NC(=O)Cc3ccc(OC)cc3)cc21,-100
13,CCOC(=O)C1CCN(C(=O)CSc2c3c(nc4ccc(Cl)cc24)CCCC3)CC1,-100
14,CCOC(=O)c1ccc(-c2ccc(/C=C(\C#N)c3nc4ccc(C)cc4[nH]3)o2)cc1,-100
15,CCN(CC)c1ccc(NC(=O)CN(C)S(=O)(=O)c2cccc3nsnc23)c(C)c1,-100
16,Cc1ccccc1NC(=O)c1sc2nc3c(cc2c1N)CCCC3,-100
